# Test results published in PubChem BioAssay (EPA / NIEHS).
# Where “and” joins values, the source holds several entries; their conditions need not be identical. Equal entries are not always repeated. Records with an inconclusive call do not appear. Calls of active or inactive are those of the source. The calls were made as follows: active = hit-call score of the fitted dose curve at least 0.9, where 1 is the maximum; inconclusive = response in the unintended direction; inactive = score below 0.9.
# Tested on: NCBI gene 24521
# Experiment: NVS_IC_rKATPCh: NovaScreen (NVS) Ion Channel Assay for rat Potassium Channel, ATP-Sensitive (KATPCh) (AID 2283319)
# Procedure, shortened: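 Primary duplicate screen at 25 uM, then singleton concentration series to 50 uM maximum, in a rat cortex membrane radioligand displacement assay. Binding measured by filtration and scintillation 2 h post-dose; DMSO baseline.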
Structure (SMILES),outcome,AC50
COC(=O)C(C)Oc1ccc(Oc2ccc(Cl)cc2Cl)cc1 (stereo not drawn),inactive,
COC(=O)c1ccccc1C(=O)OC,inactive,
CCCCNC(=O)OCC#CI,,9.23 µM (active) and 12.3 µM (active)

# Tested on: not listed separately
# Experiment: NVS_IC_rCaDHPRCh_L: NovaScreen (NVS) Ion Channel Assay for rat Calcium Channel, Type L, Dihydropyridine Site (CaDHPRCh_L) (AID 2283320)
# Procedure, shortened: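 Rat cortex membrane preparation; dihydropyridine-site radioligand displacement read 1 h post-dose by filtration and scintillation. Primary single-point screen 25 uM in duplicate, then concentration series to 50 uM maximum; DMSO as negative control.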
Structure (SMILES),outcome,AC50
COc1ccc(C(c2ccc(OC)cc2)C(Cl)(Cl)Cl)cc1,inactive,
OC(c1ccc(Cl)cc1)(c1cncnc1)c1ccccc1Cl (stereo not drawn),,19 µM (active)
C#CCOS(=O)OC1CCCCC1Oc1ccc(C(C)(C)C)cc1 (stereo not drawn),,37.4 µM (active)

# Target: Sodium channel protein type 1 subunit alpha (Rattus norvegicus) (UniProt P04774)
# Experiment: NVS_IC_rNaCh_site2: NovaScreen (NVS) Ion Channel Assay for rat Sodium Channel, Site 2 (NaCh) (AID 2283322);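 also: hit means loss of radioligand binding signal relative to DMSO so AC50 marks displacement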
# Procedure, shortened: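 Initial duplicate single-point testing at 25 uM, followed by concentration-response runs for actives. Binding of radioligand to rat forebrain membranes quantified after 1 h via filter-based radiodetection.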
Structure (SMILES),AC50,outcome
CCCC1COC(Cn2cncn2)(c2ccc(Cl)cc2Cl)O1 (stereo not drawn),25 µM (active),
OC(c1ccc(Cl)cc1)(c1cncnc1)c1ccccc1Cl (stereo not drawn),5.79 µM (active),
Oc1ccccc1-c1ccccc1,,inactive

# Target: bovine Gamma-Aminobutyric Acid Type A Receptor BDZ, alpha 5 site (GABARa5), GABRA5 (gene 523515) (UniProt Q08E50)
# Sequence (Q08E50 whole entry, looked up): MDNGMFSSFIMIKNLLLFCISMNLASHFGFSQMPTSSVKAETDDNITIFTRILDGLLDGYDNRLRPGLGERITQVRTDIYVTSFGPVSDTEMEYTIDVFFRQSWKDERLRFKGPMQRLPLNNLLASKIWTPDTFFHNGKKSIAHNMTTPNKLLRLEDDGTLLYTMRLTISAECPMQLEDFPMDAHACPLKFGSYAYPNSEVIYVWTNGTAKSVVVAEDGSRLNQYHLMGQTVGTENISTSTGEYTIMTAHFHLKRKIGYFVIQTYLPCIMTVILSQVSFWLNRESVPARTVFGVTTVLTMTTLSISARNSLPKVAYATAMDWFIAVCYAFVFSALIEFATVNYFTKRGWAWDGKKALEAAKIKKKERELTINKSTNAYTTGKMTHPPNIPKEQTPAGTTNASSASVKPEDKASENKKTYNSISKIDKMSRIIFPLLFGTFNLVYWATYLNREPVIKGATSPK
# Experiment: NVS_LGIC_bGABARa5: NovaScreen (NVS) Ligand-Gated Ion Channel Assay for bovine Gamma-Aminobutyric Acid Type A Receptor BDZ, alpha 5 site (GABARa5) (AID 2283323)
# Procedure, shortened: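 Tested first in duplicate at a single 25 uM, with hits re-run in concentration series to a 50 uM maximum. Bovine hippocampal membranes; specific radioligand displacement measured by filter scintillation counting 1 hr post-dose.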
Structure (SMILES),outcome,AC50
COc1ccc(C(c2ccc(OC)cc2)C(Cl)(Cl)Cl)cc1,inactive,
N#CC(CCc1ccc(Cl)cc1)(Cn1cncn1)c1ccccc1 (stereo not drawn),inactive,
CCCCOC(=O)c1ccccc1C(=O)OCCCC,,32.5 µM (active) and 19.3 µM (active)

# Target: rat Gamma-Aminobutyric Acid Type A Receptor, Non-Selective (GABAR-NonSelective), Gabra1 (gene 29705) (UniProt P62813)
# Sequence (P62813 whole entry, looked up): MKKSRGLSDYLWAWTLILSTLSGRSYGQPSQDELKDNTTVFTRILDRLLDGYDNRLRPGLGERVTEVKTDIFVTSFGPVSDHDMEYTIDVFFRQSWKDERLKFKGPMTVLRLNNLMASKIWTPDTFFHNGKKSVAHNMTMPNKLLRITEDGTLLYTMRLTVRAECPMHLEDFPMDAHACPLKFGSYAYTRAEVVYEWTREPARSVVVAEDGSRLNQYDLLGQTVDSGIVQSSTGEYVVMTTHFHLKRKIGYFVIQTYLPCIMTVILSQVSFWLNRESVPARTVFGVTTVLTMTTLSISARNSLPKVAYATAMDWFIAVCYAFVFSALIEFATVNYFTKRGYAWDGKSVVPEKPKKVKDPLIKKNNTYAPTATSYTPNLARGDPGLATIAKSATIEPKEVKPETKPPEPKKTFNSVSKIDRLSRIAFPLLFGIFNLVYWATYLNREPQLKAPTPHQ
# Experiment: NVS_LGIC_rGABAR_NonSelective: NovaScreen (NVS) Ligand-Gated Ion Channel Assay for rat Gamma-Aminobutyric Acid Type A Receptor, Non-Selective (GABAR-NonSelective) (AID 2283326)
# Procedure, shortened: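 Compounds were first screened in duplicate at 25 uM, with actives run as singleton concentration series (max 50 uM). Binding of a radioligand to rat whole-brain GABA-A preparation was measured by filtration and scintillation counting after 1 h, DMSO baseline.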
Structure (SMILES),outcome,AC50
N#Cc1cc(Br)c(O)c(Br)c1,inactive,
C=CCC1=C(C)[C@@H](OC(=O)[C@@H]2[C@@H](C=C(C)C)C2(C)C)CC1=O,inactive,
CCOC(=O)C(Cl)Cc1cc(-n2nc(C)n(C(F)F)c2=O)c(F)cc1Cl (stereo not drawn),inactive,
CN(C)C(=S)SSC(=S)N(C)C,inactive,
C=CCC1=C(C)C(OC(=O)C2C(C=C(C)C)C2(C)C)CC1=O (stereo not drawn),,7.41 µM (active) and 66.1 nM (active)

# Target: rat Thyrotropin Releasing Hormone Receptor (TRH), Trhr (gene 25570) (UniProt Q01717)
# Sequence (Q01717 whole entry, looked up): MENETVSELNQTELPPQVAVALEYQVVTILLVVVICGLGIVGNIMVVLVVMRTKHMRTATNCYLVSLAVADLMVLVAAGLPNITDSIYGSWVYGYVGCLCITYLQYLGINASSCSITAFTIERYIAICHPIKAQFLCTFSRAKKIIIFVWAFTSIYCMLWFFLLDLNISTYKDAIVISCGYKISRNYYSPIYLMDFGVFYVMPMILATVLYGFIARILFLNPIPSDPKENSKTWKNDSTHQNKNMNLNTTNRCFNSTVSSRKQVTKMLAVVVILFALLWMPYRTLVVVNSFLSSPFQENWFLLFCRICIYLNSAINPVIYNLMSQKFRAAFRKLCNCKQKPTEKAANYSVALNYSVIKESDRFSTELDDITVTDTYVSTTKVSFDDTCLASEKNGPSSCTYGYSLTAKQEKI
# Experiment: NVS_GPCR_rTRH: NovaScreen (NVS) G Protein-Coupled Receptor Assay for rat Thyrotropin Releasing Hormone Receptor (TRH) (AID 2283329);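 also: hit means lower bound tracer signal versus DMSO baseline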
# Procedure, shortened: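 Rat forebrain membrane prep, radioligand displacement, filter scintillation readout at 4 h. Single conc 25 uM, duplicate; actives retested as concentration series. DMSO = negative control/baseline.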
row,Structure (SMILES),outcome
1,N#Cc1nn(-c2c(Cl)cc(C(F)(F)F)cc2Cl)c(N)c1S(=O)C(F)(F)F (stereo not drawn),inactive
2,CCOc1cc(Oc2ccc(C(F)(F)F)cc2Cl)ccc1[N+](=O)[O-],inactive
3,CC(C)Oc1cc(-n2nc(C(C)(C)C)oc2=O)c(Cl)cc1Cl,inactive
4,CNC(=S)S,inactive
5,OC(c1ccc(Cl)cc1)(c1cncnc1)c1ccccc1Cl (stereo not drawn),inactive
6,Oc1ccccc1-c1ccccc1,inactive
